According to the supplement of paper PMC6089552:
Hit rate of the full screen: of about 3,200 compounds, about 300 (9.4%) showed activity. Only a selection was taken, and actives are over-represented in it overall.

Test system: A673/TR/shEF
Test: cell viability (LOESS-normalised, relative to median of negative controls) (log2 ratio); higher = more viable cells (less compound effect), active = hit call of the paper (over 3 MAD below the median)
Settings: treatment time: 72 h
How it was run: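 Doxycycline, present or absent from 24 h before compounds, was used to induce EWS-FLI1 shRNA knockdown in A673/TR/shEF Ewing sarcoma cells at 1,500 per well in 384-well plates. Cells then received library compounds at two or more concentrations, or DMSO controls, for three days. Viability was measured by CellTiter-Glo luminescence on an Envision reader, and per-plate LOESS correction, division by the negative-control median and log2 transformation followed.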

[1] = 0.25 µM, library screen: screen1, EWS-FLI1 expression: high (no doxycycline)
[2] = 0.25 µM, library screen: screen1, EWS-FLI1 expression: low (doxycycline-induced shRNA knockdown)
[3] = 2.5 µM, library screen: screen1, EWS-FLI1 expression: high (no doxycycline)
[4] = 2.5 µM, library screen: screen1, EWS-FLI1 expression: low (doxycycline-induced shRNA knockdown)
[5] = 0.25 µM, library screen: screen2, EWS-FLI1 expression: high (no doxycycline)
[6] = 0.25 µM, library screen: screen2, EWS-FLI1 expression: low (doxycycline-induced shRNA knockdown)
[7] = 2.5 µM, library screen: screen2, EWS-FLI1 expression: high (no doxycycline)
[8] = 2.5 µM, library screen: screen2, EWS-FLI1 expression: low (doxycycline-induced shRNA knockdown)
[9] = 0.025 µM, library screen: screen1, EWS-FLI1 expression: high (no doxycycline)
[10] = 0.025 µM, library screen: screen1, EWS-FLI1 expression: low (doxycycline-induced shRNA knockdown)
[11] = 25 µM, library screen: screen1, EWS-FLI1 expression: high (no doxycycline)
[12] = 25 µM, library screen: screen1, EWS-FLI1 expression: low (doxycycline-induced shRNA knockdown)

Measured: cell viability (log2)

C=C[C@H]1CN2CC[C@H]1C[C@@H]2[C@@H](OC(=O)OCC)c1ccnc2ccc(OC)cc12
inactive: [1] 0.12 | [2] 0.082 | [3] 0.173 | [4] 0.169

Brc1ccc(CN2CCNCC2)cc1
inactive: [1] 0.0414 | [2] 0.121 | [3] 0.0626 | [4] 0.0805

C[C@@H](N)[C@@H](O)c1ccccc1
inactive: [1] 0.199 | [2] 0.05 | [3] 0.0838 | [4] 0.0342

O=C(O)COc1ccc(Cl)cc1Cl
inactive: [1] 0.0733 | [2] 0.0542 | [3] 0.0257 | [4] 0.121

Oc1ccc2c3c1O[C@H]1c4oc5ccccc5c4C[C@@]4(O)C(C2)N(CC2CC2)CCC314 (stereo partly drawn)
inactive: [5] 0.123 | [6] 0.122 | [7] 0.0412 | [8] 0.065

CC(C)(C)c1o[nH]c(=O)c1CC(N)C(=O)O (stereo not drawn)
inactive: [5] 0.0947 | [6] 0.0371 | [7] 0.104 | [8] 0.0294

CC[C@@H](C)C(=O)O[C@H]1[C@H](O)[C@H]2[C@@H](CN3C[C@@H](C)CC[C@H]3[C@@]2(C)O)[C@@H]2C[C@]34O[C@]5(O)[C@@H](OC(=O)[C@@](C)(O)[C@@H](C)O)CC[C@@]3(C)[C@@H]5[C@@H](OC(C)=O)[C@@H](OC(C)=O)[C@H]4[C@@]21O
inactive: [1] 0.0432 | [2] 0.0125 | [3] 0.068 | [4] 0.0811

CN1C2CC3CC1[C@H](O)C2O3 (stereo partly drawn)
inactive: [1] 0.0139 | [2] -0.0209 | [3] 0.0278 | [4] 0.0758

NC(CF)(Cc1cnc[nH]1)C(=O)O (stereo not drawn)
inactive: [5] 0.186 | [6] 0.069 | [7] 0.162 | [8] 0.1

CC(=O)O[C@@H]1C[C@H]2C(C)(C)C(=O)C=C[C@]2(C)[C@H]2CC[C@]3(C)C(=CC(=O)O[C@H]3c3ccoc3)[C@@]21C
inactive: [1] 0.03 | [2] 0.143 | [3] 0.0618 | [4] 0.0922

C=C(C)C(=O)/C(=C\C(=O)O)OC
inactive: [1] 0.0761 | [2] 0.0593 | [3] 0.138 | [4] 0.0173

COP(=O)(OC)OC(Br)C(Cl)(Cl)Br (stereo not drawn)
inactive: [1] 0.05 | [2] -0.000859 | [3] 0.0787 | [4] 0.115

COc1cc(OC)c(OC)cc1C=O
inactive: [1] 0.0675 | [2] 0.0986 | [3] 0.037 | [4] 0.0609

CN[C@@H](C)[C@H](O)c1ccccc1
inactive: [1] 0.0728 | [2] 0.0797 | [5] 0.178 | [6] 0.073 | [3] 0.233 | [4] 0.0725 | [7] 0.0371 | [8] 0.00703

O=C(O)c1cc[c]([Hg][Cl])cc1
active: [7] -0.0791
inactive: [5] 0.203 | [6] 0.0774 | [8] 0.0559

COc1ccc(C(=O)O)cc1OC
inactive: [1] 0.0171 | [2] 0.0588 | [3] 0.137 | [4] -0.0498

NNCc1cccc(O)c1
inactive: [1] 0.103 | [2] 0.0544 | [5] 0.129 | [6] 0.00623 | [3] 0.142 | [4] 0.142 | [7] 0.151 | [8] 0.0221

NC(Cc1cc(O)c(O)cc1O)C(=O)O (stereo not drawn)
inactive: [5] 0.0775 | [6] 0.133 | [7] 0.0832 | [8] 0.2

CC(=O)c1c(O)c(C)c(O)c(Cc2c(O)c3c(c(C(=O)/C=C/c4ccccc4)c2O)OC(C)(C)C=C3)c1O
inactive: [9] 0.0285 | [10] 0.0263 | [1] 0.0889 | [2] 0.0306 | [5] 0.209 | [6] 0.109 | [3] 0.055 | [4] -0.0112 | [7] 0.118 | [8] 0.156 | [12] -0.0436
active: [11] -0.306

CC(N)Cc1c[nH]c2ccc(O)cc12 (stereo not drawn)
inactive: [5] 0.112 | [6] 0.067 | [7] 0.123 | [8] 0.0164

COc1ccc(C(c2ccc(OC)cc2)C(Cl)(Cl)Cl)cc1
inactive: [1] 0.0772 | [2] 0.0568 | [3] 0.0994 | [4] 0.0877

ClC1=C(Cl)[C@]2(Cl)[C@H]3[C@H]([C@@H]4C=C[C@H]3C4)[C@@]1(Cl)C2(Cl)Cl
inactive: [1] 0.211 | [2] 0.0643 | [3] 0.0733 | [4] 0.136

CCN(CC)C(=O)N[C@@H]1C[C@@H]2c3cccc4[nH]cc(c34)C[C@H]2N(C)C1
inactive: [5] 0.108 | [6] 0.0251 | [7] 0.215 | [8] -0.0279

CCCSP(=O)(OCC)SCCC
inactive: [1] 0.112 | [2] 0.104 | [3] 0.0625 | [4] 0.0939

CCCCSP(=O)(SCCCC)SCCCC
active: [1] -0.12
inactive: [2] 0.121 | [3] 0.0791 | [4] 0.0846

CC1=C[C@@H]2c3cccc4[nH]cc(c34)C[C@H]2N(C)C1
inactive: [5] 0.126 | [6] 0.0939 | [7] 0.18 | [8] 0.0817

CCOP(=S)(OCC)SCSCC
inactive: [1] 0.102 | [2] -0.0178 | [3] 0.0726 | [4] 0.115

NC1CC1c1ccccc1 (stereo not drawn)
inactive: [1] 0.107 | [2] 0.128 | [3] 0.188 | [4] 0.0868

COc1ccc2c3c1O[C@H]1[C@@H](O)CCC4[C@@H](C2)N(C)CC[C@@]341 (stereo partly drawn)
inactive: [1] 0.0725 | [2] 0.0483 | [3] 0.0123 | [4] 0.128

C=CCN1CCC2(C)c3cc(O)ccc3CC1C2C (stereo not drawn)
inactive: [5] 0.143 | [6] 0.072 | [7] 0.0589 | [8] 0.0707

N#Cc1c(Cl)cccc1Cl
inactive: [1] 0.126 | [2] 0.0183 | [3] 0.084 | [4] 0.0798

N#Cc1c(Cl)c(Cl)c(Cl)c(C#N)c1Cl
active: [3] -0.219
inactive: [1] -0.0732 | [2] 0.00425 | [4] 0.063

CCCCOC(=O)c1ccccc1C(=O)OCc1ccccc1
inactive: [1] 0.109 | [2] 0.0867 | [3] 0.0605 | [4] 0.00546

C[C@@H]1c2cc(O)c(O)cc2CCN1C
inactive: [5] 0.203 | [6] 0.114 | [7] 0.129 | [8] 0.102

C[N+]1(C)C2CC(OC(=O)C(CO)c3ccccc3)CC1C1OC12 (stereo not drawn)
inactive: [1] 0.0929 | [2] 0.0137 | [3] 0.182 | [4] 0.0439

CC(C)(C)c1cc(C=C(C#N)C#N)cc(C(C)(C)C)c1O
inactive: [9] 0.176 | [10] 0.0512 | [1] 0.092 | [2] 0.0707 | [5] 0.104 | [6] 0.0526 | [4] -0.0795 | [7] 0.0132 | [8] 0.112
active: [3] -1.1 | [11] -3.7 | [12] -2.45

CCC1C2CC3[C@@H]4N(C)c5ccccc5[C@]45CC(C2[C@H]5O)N3[C@@H]1O (stereo partly drawn)
inactive: [1] 0.014 | [2] -0.00944 | [3] 0.104 | [4] 0.0619

CCC(=O)Nc1ccc(Cl)c(Cl)c1
inactive: [1] 0.114 | [2] -0.0209 | [3] 0.0655 | [4] 0.0703

NCC(=O)c1ccccc1
inactive: [1] 0.0631 | [2] 0.0462 | [3] 0.0615 | [4] -0.00509

CC(=O)[O][Hg][c]1ccccc1
inactive: [2] -0.147
active: [1] -0.557 | [3] -2.86 | [4] -2.46

CCCN1CCCC2Cc3[nH]ncc3CC21 (stereo not drawn)
inactive: [5] 0.135 | [6] 0.086 | [7] 0.231 | [8] 0.107

C[C@@H]1C[C@@H]([C@H](O)CC2CC(=O)NC(=O)C2)C(=O)[C@@H](C)C1
inactive: 0.025 µM, library screen: screen2, EWS-FLI1 expression: high (no doxycycline) 0.156 | 0.025 µM, library screen: screen2, EWS-FLI1 expression: low (doxycycline-induced shRNA knockdown) 0.119 | [1] 0.141 | [2] 0.0197 | [5] 0.0548 | [6] 0.0334
active: [3] -0.514 | [4] -0.278 | [7] -0.922 | [8] -0.399 | 25 µM, library screen: screen2, EWS-FLI1 expression: high (no doxycycline) -2.23 | 25 µM, library screen: screen2, EWS-FLI1 expression: low (doxycycline-induced shRNA knockdown) -1.54

COc1ccc(CN2CCN(Cc3cccc(OC)c3)CC2)cc1
inactive: [1] -9.1e-05 | [2] 0.123 | [3] 0.136 | [4] 0.0992

ClC(Cl)=C(c1ccc(Cl)cc1)c1ccc(Cl)cc1
inactive: [1] 0.0882 | [2] 0.047 | [3] 0.0599 | [4] 0.0669

CC[C@H]1CN2CC[C@H]1C[C@@H]2[C@@H](O)c1ccnc2ccc(OC)cc12
inactive: [1] 0.074 | [2] 0.121 | [3] 0.133 | [4] 0.0925

COc1cc(C[C@@H](C)N)c(OC)cc1I
inactive: [5] 0.178 | [6] 0.0876 | [7] 0.142 | [8] 0.145

CCCC1CCCCN1 (stereo not drawn)
inactive: [1] 0.115 | [2] 0.153 | [3] 0.172 | [4] 0.128

CC(Cc1ccc(O)cc1)NCC(O)c1cc(O)cc(O)c1 (stereo not drawn)
inactive: [1] 0.143 | [2] 0.0538 | [5] 0.23 | [6] 0.0381 | [3] 0.142 | [4] 0.063 | [7] 0.166 | [8] 0.00325
